# From PubChem BioAssay AID493052 (Broad Institute, 2011)
# Results with a measured potency or affinity are listed apart. Values without a mark were called inactive.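 The calls were made as follows: active = viability falls with dose and fitted half-maximal concentration is at most ten times the top valid dose; inconclusive = flat partial loss of 30 to 70 percent, or poor fit; inactive = flat within 30 percent, too weak, or rising signal.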
# Test: BJeHLT cell viability loss – BJeHLT cells, dry powder, counter-screen for Ras selective lethality project, dose response (AID 493052)
# Conditions: BJeHLT fibroblasts viability, Alamar Blue fluorescence, 48 h; series mostly up to 45 µM; activity change, negative = less viable: at the top concentration
row,Structure (SMILES),"activity change, negative = less viable"
1,COc1ccc(N(C(=O)CO)C(C(=O)NCCc2ccccc2)c2cccs2)cc1Cl (stereo not given),7.01%
2,O=C(c1[nH]ncc1[N+](=O)[O-])N1CCN(C(c2ccccc2)c2ccccc2)CC1,6.21%
3,CCC(=O)N(c1ccc(OC)c(Cl)c1)C(C(=O)NCCc1ccccc1)c1cccs1 (stereo not given),2.96%
4,COCC(=O)N(c1ccc(OC)c(Cl)c1)C(C(=O)NCCc1ccccc1)c1cccs1 (stereo not given),4.09%
5,COc1ccc(N(C(=O)CSc2ncccn2)C(C(=O)NCCc2ccccc2)c2cccs2)cc1Cl (stereo not given),-15.2% [at 38 µM]
